CYP2C9 activ = human CYP2C9 activators, primary screen, biochemical, luminescence. Cytochrome P450 2C9 (Homo sapiens), P11712. recombinant CYP2C9, luciferin-H conversion; active compounds read high; factor 1 = untreated enzyme, 0 = blocked. activation factor at 5 µM. 96,000 tested, 1.4% active. AID 1024, 2008;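 active = activation factor of 2 or more for CYP2C9 at a 5 µM dose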;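 note: 0 = sulfaphenazole-blocked wells and 1 = vehicle-only wells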
sEH act = soluble epoxide hydrolase activators, primary screen, biochemical, human sEH. Bifunctional epoxide hydrolase 2 (Homo sapiens), P34913. purified human sEH enzymatic activity, activator screen. activation, % at 2 µM. 91,000 tested, 0.04% active. AID 717, 2007; in the data active = activation above about 37%
sEH inhibitor = soluble epoxide hydrolase inhibitors, primary screen, biochemical, human sEH | 91,000 tested, 0.34% active | Bifunctional epoxide hydrolase 2 (Homo sapiens), P34913 | recombinant human sEH enzymatic activity assay | inhibition, % at 2 µM; in the data active = inhibition above about 80%
CYP2C19 inhib = blockers of cytochrome P450 2C19 activity – biochemical, luminescence, ADME assay, primary screen | 96,000 tested, 21% active | CYP2C19 Supersomes, luciferin-H EGE luminescence, 30 min | P33261 | inhibition, % at 5 µM;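 active = CYP2C19 inhibition above a set limit at 5 µM in the primary screen, cut at about 50% in these data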;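 note: plate controls were negative control wells for no effect and 2.5 mM tranylcypromine positive control for full effect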
Target sequence (P33261 whole entry, looked up): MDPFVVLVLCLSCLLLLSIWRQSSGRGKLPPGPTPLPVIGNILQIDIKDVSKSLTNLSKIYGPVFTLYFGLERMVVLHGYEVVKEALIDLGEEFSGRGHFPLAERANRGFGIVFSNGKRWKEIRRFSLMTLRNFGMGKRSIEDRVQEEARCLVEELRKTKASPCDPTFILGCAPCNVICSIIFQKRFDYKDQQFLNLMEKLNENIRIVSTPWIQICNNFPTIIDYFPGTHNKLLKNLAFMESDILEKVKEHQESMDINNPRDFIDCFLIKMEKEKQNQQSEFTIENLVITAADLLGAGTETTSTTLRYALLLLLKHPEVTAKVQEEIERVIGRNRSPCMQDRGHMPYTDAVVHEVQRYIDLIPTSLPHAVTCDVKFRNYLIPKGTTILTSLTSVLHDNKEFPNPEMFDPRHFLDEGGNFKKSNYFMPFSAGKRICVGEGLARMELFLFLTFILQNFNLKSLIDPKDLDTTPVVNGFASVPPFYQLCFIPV
CYP2C19 activ = human CYP2C19 activators, primary screen, biochemical, luminescence. 96,000 tested, under 10 active. recombinant CYP2C19, luciferin-H EGE luminescence; active compounds read high; 0 = fully inhibited enzyme, 1 = untreated enzyme. Cytochrome P450 2C19 (Homo sapiens), P33261. activation factor at 5 µM;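 active = activation factor of at least 2 at 5 µM in the primary screen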;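 note: 0 = wells with 2.5 mM tranylcypromine and 1 = vehicle-only wells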
CYP2C9 inhib = blockers of cytochrome P450 2C9 activity – biochemical, luminescence, ADME assay, primary screen | inhibition, % at 5 µM | CYP2C9 Supersomes, luciferin-H conversion | P11712 | 96,000 tested, 20% active;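 active = blocking of liver enzyme CYP2C9 beyond about 50% at 5 µM, limit read from the data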
Numbers without * were called inactive; x = not tested or not shown. Most compounds without a hit are left out; they make up all but 27% or so of the library.

SMILES | CYP2C9 activ | sEH act | sEH inhibitor | CYP2C19 inhib | CYP2C19 activ | CYP2C9 inhib
CC(=O)c1ccc(-c2nc3c4ccccc4ccn3c2C(C)=O)o1 | 1 | 0.8 | -1.1 | 16.9 | 0.8 | 4.5
CC(=O)N1CCN(Cc2ccc(Br)s2)CC1 | 1.3 | x | x | 30.7 | 0.7 | -28.2
COC(=O)c1cccc(CSc2nnc(-c3ccco3)n2-c2ccccc2)c1 | 0.3 | x | x | 16.0 | 0.8 | 67.6*
COc1ccccc1OCC(=O)NC1CCCCCC1 | 1 | 6.0 | -5.5 | 42.9 | 0.6 | -4.7
COCCNC(=O)c1ccc2c(c1)nc(C)n2-c1cc(OC)c(OC)c(OC)c1 | 1.2 | 18.4 | -18.3 | -7.7 | 1.1 | -17.4
COc1ccc(CCNC(=O)CSc2nnc(CNc3ccc(Cl)cc3)o2)cc1OC | x | 8.2 | -11.0 | x | x | x
O=C(Cc1cccs1)NCc1cccs1 | 0.9 | 10.7 | -7.2 | 46.5 | 0.5 | 14.2
COc1cc(C2C(C#N)=C(N)N(Nc3ccccc3)C3=C2C(=O)CC(C)(C)C3)ccc1OCc1cccc(F)c1 (stereo unspecified) | 0 | -2.8 | 5.5 | 67.6* | 0.3 | 95.9*
Cc1nn(Cc2ccc(F)cc2)c(C)c1NC(=O)c1cnn2cccnc12 | 1.1 | 7.5 | -5.0 | 40.8 | 0.6 | -11.9
CSCC[C@H](Nc1ncnc2sc(C)c(C)c12)C(=O)O | 0.2 | 27.8 | -30.2 | -6.8 | 1.1 | 83.1*
FC(F)Sc1ccc(NC(=S)NC2CCCCC2)cc1 | 2.4* | -55.6 | 55.6 | 75.3* | 0.2 | -143.1
COc1cc(SC)ccc1C(=O)Nc1ccc2c(c1)OCCO2 | 0.4 | 0.0 | 0.4 | 90.8* | 0.1 | 57.8*
O=C(CCCC(=O)N(c1ccc2c(c1)OCCO2)C(C(=O)NC1CCCCC1)c1ccc(F)cc1)Nc1ccccn1 (stereo unspecified) | 2* | -2.6 | 4.6 | 51.7* | 0.5 | -99.7
COC1CCCCC1Nc1ccc(C)c(C)c1 (stereo unspecified) | x | -7.3 | 10.3 | x | x | x
Cc1cc(C)nc(SCC(=O)NC2=NN=C(c3ccc(Br)cc3)CS2)n1 | 2.1* | 13.9 | -16.3 | 9.3 | 0.9 | -105.7
COC(=O)C1C(=O)C2=C(CC1C)NC(C)=C(C(=O)OC(C)C)C2c1ccc(OC)c(O)c1 (stereo unspecified) | 0.8 | 13.0 | -15.2 | -11.4 | 1.1 | 15.3
COP(=O)(/C=C/c1ccccc1)C(O)c1ccc(F)cc1 (stereo unspecified) | 1.2 | 1.3 | -0.3 | 28.9 | 0.7 | -18.9
O=C1CC(c2ccco2)Cc2nc(N3CCN(Cc4ccc5c(c4)OCO5)CC3)ncc21 (stereo unspecified) | 0.7 | 7.0 | -8.1 | 20.5 | 0.8 | 26.7
CCn1nc(C(=O)OC2CCOC2=O)c2ccccc2c1=O (stereo unspecified) | 0.8 | 6.4 | -2.9 | 4.8 | 1 | 17.0
CCCCCCc1ccc(OCC(=O)OC)cc1OCC(=O)OC | 0.7 | 2.5 | -5.4 | 20.6 | 0.8 | 30.0
COc1ccc(C(=O)CSc2nc3ccccc3n2CC(=O)c2ccccc2)cc1 | 0.2 | 6.1 | -5.2 | 53.8* | 0.5 | 75.6*
Cc1nc(SCC(=O)N(C)C2CCCCC2)[nH]c(=O)c1Cc1ccccc1 | 0.3 | -12.2 | 10.5 | 59.8* | 0.4 | 69.0*
CCOc1ccc(N2C(=O)CC(N3CCN(C(=O)CN4CCCC4)CC3)C2=O)cc1 (stereo unspecified) | 1 | -8.1 | 5.8 | 0.7 | 1 | -4.5
COc1ccc(C(c2nnnn2Cc2cccs2)N2CCN(c3ccccc3F)CC2)cc1OC (stereo unspecified) | 0.8 | x | x | 27.9 | 0.7 | 22.6
COc1ccc(N(CC(=O)Nc2ccc(C)cn2)S(=O)(=O)c2c(C)nn(C)c2C)cc1 | 0.2 | -13.4 | 15.4 | 85.5* | 0.1 | 83.7*
Cc1ccc(-c2cc(C(F)F)n3ncc(C(=O)N4CCCc5ccccc54)c3n2)cc1 | x | -3.3 | 5.4 | x | x | x
O=C(NC1CC1)C1CCN(c2ccc(S(=O)(=O)N3CCOCC3)cc2Cl)CC1 | 0.2 | 0.9 | -2.8 | 49.8 | 0.5 | 78.1*
CCOc1ccc(C(C)(C)C)cc1S(=O)(=O)N1CC(C)OC(C)C1 (stereo unspecified) | 0.4 | -2.5 | 6.1 | 79.2* | 0.2 | 63.0*
CCCC(=O)C1=C(O)C(C(=O)OC)C(C)(C)CC1=Nc1ccc(N)cc1 (stereo unspecified) | 0.6 | -4.8 | 6.0 | 51.7* | 0.5 | 42.3
CCOC(=O)C1=C(N)OC2=C(C(=O)CCC2)C1c1ccc(C)s1 (stereo unspecified) | 0.8 | x | x | 53.3* | 0.5 | 15.9

Bioassay records from PubChem.
